Compounds without any hit were thinned out: in the full panel of roughly 83,000, 20% have a hit.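 In brief: 96-well plates, 48 h treatment, single concentration, percent growth endpoint.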 Values without a mark were called inactive. Calls of active or inactive are those of the source. How the source made its calls: active means growth percent below 10; inactive means the rest.
What was measured:
Assay in all cases: NCI-60 one-dose screen, 48 h (100 = growth as untreated, 0 = no growth, -100 = all killed)
Conditions in all cases: 10 µM unless noted
[1] = system: NCI-H23 lung
[2] = system: NCI-H226 lung
[3] = system: NCI-H322M lung
[4] = system: NCI-H460 lung
[5] = system: HOP-92 NSCLC
[6] = system: NCI-H522 lung
[7] = system: A549/ATCC NSCLC
[8] = system: 786-0 renal
[9] = system: COLO 205 colon
[10] = system: DU-145 prostate
[11] = system: K-562 leukemia
[12] = system: MALME-3M melanoma
[13] = system: MDA-MB-231 breast
[14] = system: RXF 393 renal
[15] = system: SF-268 CNS
[16] = system: SF-295 CNS
[17] = system: SF-539 CNS
[18] = system: UACC-257 melanoma
[19] = system: M14 melanoma
[20] = system: HOP-62 NSCLC

Compound: C=C(C)[C@@H]1CC[C@]2(C(=O)NCC#CCN3CCN(C)CC3)CC[C@]3(C)[C@H](CC[C@@H]4[C@@](C)(CCC#N)[C@H](C(=C)C)CC[C@]43C)[C@@H]12
- growth [1]: 75.7%
- growth [2]: 57.6%
- growth [3]: 74.9%
- growth [4]: 26.4%
- growth [5]: 8.35% (active)
- growth [6]: 68.5%
- growth [7]: 49.6%
- growth [8]: 54.5%
- growth [9]: 57.8%
- growth [10]: 57.5%
- growth [11]: 2.05% (active)
- growth [12]: 56.9%
- growth [13]: 42.1%
- growth [14]: 39.8%
- growth [15]: 62.4%
- growth [16]: 94.2%
- growth [17]: 66%
- growth [18]: 56.7%
- growth [19]: 5.09% (active)

Compound: COc1ccc(/C=C2\COc3ccc(O)c(O)c3C2=O)cc1
- growth [1]: 33.2%
- growth [2]: 67.4%
- growth [3]: 47.9%
- growth [4]: 19.2%
- growth [5]: -6.45% (active)
- growth [6]: -60.5% (active)
- growth [7]: 38.1%
- growth [8]: -40.9% (active)
- growth [9]: 66.2%
- growth [10]: 19.4%
- growth [11]: 13.4%
- growth [12]: -26.3% (active)
- growth [13]: -11.4% (active)
- growth [14]: 2.29% (active)
- growth [15]: 2.86% (active)
- growth [16]: 48.5%
- growth [17]: -36.9% (active)
- growth [18]: 14.8%
- growth [19]: 8.06% (active)

Compound: CCN(CC)CCCN1C(=O)c2c(c(C)c3c(oc4cc(O)ccc43)c2C)C1=O
- growth [1]: 104%
- growth [2]: 35.4%
- growth [3]: 92.5%
- growth [4]: -24.6% (active)
- growth [5]: 93.7%
- growth [6]: 82.6%
- growth [7]: -74% (active)
- growth [8]: -80.6% (active)
- growth [9]: 57.4%
- growth [10]: -61.7% (active)
- growth [11]: -14.4% (active)
- growth [12]: -80.4% (active)
- growth [13]: -80.3% (active)
- growth [14]: 75.7%
- growth [15]: -41.4% (active)
- growth [16]: 110%
- growth [17]: 96.4%
- growth [18]: 94.5%
- growth [19]: -88.8% (active)

Compound: Cc1ccc2c3c(c(=O)[nH]c2c1)C1(C(C#N)=C(N)O3)c2cc(Br)ccc2-c2ccc(Br)cc21
- growth [1]: 6.8% (active)
- growth [2]: -17% (active)
- growth [3]: 16.5%
- growth [4]: -56.5% (active)
- growth [5]: -10.8% (active)
- growth [6]: -8.2% (active)
- growth [7]: -42.4% (active)
- growth [8]: -19.5% (active)
- growth [9]: -51.8% (active)
- growth [10]: -7.81% (active)
- growth [11]: 18.8%
- growth [12]: -47.9% (active)
- growth [13]: -33.9% (active)
- growth [14]: -63.6% (active)
- growth [15]: -26.9% (active)
- growth [16]: -68.7% (active)
- growth [17]: -51% (active)
- growth [18]: 71.2%
- growth [19]: 50.6%

Compound: N=C(N)c1ccc(-c2ccc(-c3ccc(F)cc3)o2)o1
- growth [1]: 44.8%
- growth [2]: 69.7%
- growth [3]: 42.4%
- growth [4]: -13.7% (active)
- growth [5]: 16.2%
- growth [6]: 37.4%
- growth [7]: 1.43% (active)
- growth [8]: 15.4%
- growth [9]: -76.5% (active)
- growth [10]: 28.7%
- growth [11]: -28.5% (active)
- growth [12]: 41.6%
- growth [13]: 8.5% (active)
- growth [14]: 39.6%
- growth [15]: 30%
- growth [16]: 31.4%
- growth [17]: 21.9%
- growth [18]: 57.7%
- growth [19]: -54.1% (active)

Compound: CCN(CC)CCSc1nc(-c2ccccc2)c(C#N)c(=O)[nH]1
- growth [1]: 68.9%
- growth [2]: 116%
- growth [3]: 122%
- growth [4]: 118%
- growth [5]: 120%
- growth [6]: 104%
- growth [7]: 113%
- growth [8]: 97.7%
- growth [9]: 94.9%
- growth [10]: 112%
- growth [11]: 129%
- growth [12]: 140%
- growth [13]: 116%
- growth [14]: 118%
- growth [15]: 102%
- growth [16]: 105%
- growth [17]: 100%
- growth [18]: 111%
- growth [19]: 111%

Compound: O=C(NCc1ccccc1)Nc1ccccc1CNc1nc(Nc2ccc(OCCN3CCCC3)cc2)ncc1Cl
- growth [1]: 85.4%
- growth [2]: 109%
- growth [3]: 109%
- growth [4]: 39.4%
- growth [5]: 83.8%
- growth [6]: 108%
- growth [7]: 97.5%
- growth [8]: 46.7%
- growth [9]: 112%
- growth [10]: 78.4%
- growth [11]: 64.5%
- growth [12]: 90.7%
- growth [13]: 97%
- growth [14]: 79.4%
- growth [15]: 83.2%
- growth [16]: 95.5%
- growth [17]: 92.4%
- growth [18]: 102%
- growth [19]: 99.7%

Compound: CCCCNC(=O)Oc1ccc(/C(=C(/CC)Cc2ccccc2)c2ccc(OCCN3CCCCCC3)cc2)cc1
- growth [1]: 57.4%
- growth [2]: 83.4%
- growth [3]: 85.4%
- growth [4]: -59.8% (active)
- growth [5]: 36%
- growth [6]: 30.4%
- growth [7]: 39.5%
- growth [8]: 36.6%
- growth [9]: -75% (active)
- growth [10]: 49.9%
- growth [11]: -24.8% (active)
- growth [12]: -58.3% (active)
- growth [13]: 43.3%
- growth [14]: 16.7%
- growth [15]: 61%
- growth [16]: 91.9%
- growth [17]: -30.2% (active)
- growth [18]: 34.3%
- growth [19]: -19.3% (active)

Compound: Nc1nc2c([nH]1)c1[nH]c3ccccc3c1c1[nH]c3ccccc3c21
- growth [1]: 63.5%
- growth [2]: 78.3%
- growth [3]: 25.6%
- growth [4]: 8.05% (active)
- growth [6]: 26.4%
- growth [7]: 85.5%
- growth [8]: 30.9%
- growth [9]: -81.3% (active)
- growth [10]: 50.2%
- growth [11]: -41.6% (active)
- growth [12]: -72.4% (active)
- growth [13]: -38.7% (active)
- growth [14]: -7.44% (active)
- growth [15]: 71.9%
- growth [16]: 42.8%
- growth [17]: 55.6%
- growth [18]: 103%
- growth [19]: -68.9% (active)

Compound: Cc1nn(-c2ccccc2)c(Oc2ccccn2)c1-c1nc2ccccc2s1
- growth [1]: 87.7%
- growth [2]: 93.8%
- growth [3]: 93.3%
- growth [4]: 106%
- growth [5]: 80.9%
- growth [6]: 82.2%
- growth [7]: 92.9%
- growth [8]: 104%
- growth [9]: 110%
- growth [10]: 98.6%
- growth [11]: 90.7%
- growth [12]: 103%
- growth [13]: 124%
- growth [14]: 86.1%
- growth [15]: 92.9%
- growth [16]: 115%
- growth [17]: 108%
- growth [18]: 98%

Compound: Cc1cc2c(O)c(-c3cc(Cl)ccc3Cl)c3sc(=O)oc3c2cc1C
- growth [1]: 44.2%
- growth [2]: 58%
- growth [3]: 89.8%
- growth [4]: 34.4%
- growth [5]: -15.5% (active)
- growth [6]: 26.4%
- growth [7]: 60.2%
- growth [8]: 83.8%
- growth [9]: 112%
- growth [10]: 69.5%
- growth [11]: 28.3%
- growth [12]: 100%
- growth [13]: 77.3%
- growth [14]: 86%
- growth [15]: 65%
- growth [16]: 72.5%
- growth [17]: 89.9%
- growth [18]: 60.8%
- growth [19]: 81.1%

Compound: N#Cc1c(-c2cccs2)cc(-c2cccnc2)[nH]c1=O
- growth [1]: 102%
- growth [2]: 98.5%
- growth [3]: 96.8%
- growth [4]: 110%
- growth [5]: 104%
- growth [6]: 98.7%
- growth [7]: 97.8%
- growth [8]: 103%
- growth [9]: 97.2%
- growth [10]: 109%
- growth [11]: 98.2%
- growth [12]: 104%
- growth [13]: 105%
- growth [14]: 101%
- growth [15]: 100%
- growth [16]: 101%
- growth [17]: 95.5%
- growth [18]: 97.1%
- growth [19]: 106%

Compound: OCc1cccc(-c2ccc3ncc(-c4nc(NC5CC5)ncc4F)n3c2)c1
- growth [1]: -16.3% (active)
- growth [2]: 2.19% (active)
- growth [3]: -6.44% (active)
- growth [4]: -4.33% (active)
- growth [5]: -13.9% (active)
- growth [6]: -13.9% (active)
- growth [7]: -8.48% (active)
- growth [8]: 6.46% (active)
- growth [9]: -39.7% (active)
- growth [10]: 2.04% (active)
- growth [11]: 4.91% (active)
- growth [12]: -69% (active)
- growth [13]: -15.6% (active)
- growth [14]: -44.3% (active)
- growth [15]: -24.5% (active)
- growth [16]: 4.24% (active)
- growth [17]: -61.2% (active)
- growth [18]: -29.9% (active)
- growth [19]: -39.4% (active)

Compound: C=CCn1c(SCC(=O)NCc2cc(C)c(O)c(C)c2)nc2ccc(Cl)cc2c1=O
- growth [1]: 101%
- growth [2]: 87.2%
- growth [3]: 97%
- growth [20]: 101%
- growth [4]: 107%
- growth [6]: 94.1%
- growth [7]: 106%
- growth [8]: 92.5%
- growth [10]: 105%
- growth [11]: 58.6%
- growth [12]: 98.8%
- growth [13]: 111%
- growth [14]: 98.6%
- growth [15]: 99.2%
- growth [16]: 91.1%
- growth [17]: 101%
- growth [18]: 102%
- growth [19]: 115%

Compound: O=C1/C(=C/c2cccs2)SC(=S)N1CCCN1CCOCC1
- growth [1]: 96.7%
- growth [2]: 95.5%
- growth [3]: 94.7%
- growth [4]: 99%
- growth [5]: 23%
- growth [6]: 71.5%
- growth [7]: 93.2%
- growth [8]: 92.7%
- growth [9]: 111%
- growth [10]: 92%
- growth [11]: 85.4%
- growth [12]: 84.3%
- growth [13]: 82.7%
- growth [14]: 99.6%
- growth [15]: 102%
- growth [16]: 102%
- growth [17]: 92.7%
- growth [18]: 93.9%

Compound: O=C(NNC(=O)c1ccc(-n2cc(-c3ccccc3)nn2)cc1)Nc1ccccc1
- growth [1]: 97.6%
- growth [2]: 99.6%
- growth [3]: 108%
- growth [4]: 109%
- growth [5]: 98.8%
- growth [6]: 108%
- growth [7]: 102%
- growth [8]: 104%
- growth [9]: 111%
- growth [10]: 106%
- growth [11]: 105%
- growth [12]: 113%
- growth [13]: 108%
- growth [14]: 103%
- growth [15]: 90.2%
- growth [16]: 101%
- growth [17]: 96%
- growth [18]: 103%

Reference: PubChem BioAssay (NCI)
